Screens: PubChem, National Center for Advancing Translational Sciences (NCATS)
A selection: hits, their analogues and other compounds. The true share with any hit is near 13%.
HCV inh: qHTS Assay for Inhibitors of Hepatitis C Virus (HCV); AID 651820, 2012; actives 3.4% (n = 340,000); Huh7.5.1 HCVcc-Cre infection, luciferase reporter, 44 h; Potency, µM (titrated, usually from 41.8 µM), hits mostly inhibitors
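Reporter virus HCVcc-Cre (~0.5 moi) infects cells exposed to compound; seeding density 1,000 cells/well with 4 h settling beforehand. Luminescence, 15 sec read, taken 44 h post-infection following a 15 min RT substrate incubation.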
HCMV antiviral: qHTS Assay for inhibitors of the human cytomegalovirus (HCMV); HFF cells, HCMV-luciferase reporter, 72 h; active compounds read low; activity change, negative = inhibition, % at 57.5 µM; actives 4.5% (n = 410,000); AID 1259415, 2018; in the data active means activity change below about -60%; inconclusive means no clear call, values can overlap the other calls; inactive means above about -39%
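Luciferase read-out from HCMV-luciferase-infected HFFs (MOI 1 PFU/cell) 72 h post infection at 37C; compounds added after 16 h cell attachment; activity normalized between buffer-only basal and Salinomycin (10uM) inhibitor controls.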
Pf growth 96h: Primary qHTS for delayed death inhibitors of the malarial parasite plastid, 96 hour incubation | P. falciparum luciferase reporter growth, 96 h | Potency, µM (highest dose often 28.7 µM), actives largely listed as inhibitors | actives 6.9% (n = 320,000) | AID 504834, 2011
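Two parasite generations (96 h, 37 C, 5% CO2) of compound exposure in infected erythrocytes (0.05% parasitemia, 2% hematocrit). Luciferase-reporter P. falciparum; decreased luminescence indicates inhibited growth, aimed at apicoplast-acting delayed death.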
Pf growth 48h: Primary qHTS for delayed death inhibitors of the malarial parasite plastid, 48 hour incubation. P. falciparum luciferase growth in erythrocytes, 48 h. Potency, µM (series often up to 28.7 µM), usual class: inhibitors. actives 5.9% (n = 310,000). AID 504832, 2011
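Here the parasites carry a stable luciferase gene and grow inside erythrocytes in Albumax-based RPMI medium with compound for one erythrocytic cycle. Activity is scored as loss of luminescent signal.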
Numbers stand for hits; n = inactive; u = inconclusive; x = no result given; [ ] = another dose, or the depositor's remark. Unless noted, the call rests on the fitted dose curve; in most records, active means well fitted inhibition curve with a large enough effect; inconclusive means small, poorly fitted or top-dose-only effect, or another doubt; inactive means no such curve, though single readings can be large or run the other way.

SMILES	HCV inh	HCMV antiviral	Pf growth 96h	Pf growth 48h
CCNc1nc(C#N)nc2c1ncn2-c1cc(F)cc(F)c1	x	n	u	1.7µM
COc1ccc(/C=C2\SC(=S)N(CCC(=O)Nc3ccc(C(=O)O)cc3)C2=O)cc1OC	n	x	n	n
CC(=O)c1sc(NC(=O)COc2ccccc2)nc1C	n	n	n	n
COCCCNc1nc2c(S(=O)(=O)c3ccccc3)nnn2c2ccc(Cl)cc12	x	n	x	x
COc1cc2c(cc1OC)C(COc1ccc(F)cc1)N(C(=O)c1ccc(S(=O)(=O)N3CCCC3)cc1)CC2 (stereo unspecified)	x	n	x	x
CC(C)NC(=S)NC(c1ccccc1)(c1ccccc1)c1ccccc1	u	u	8.3µM	6.6µM
Cc1cc(=O)n2nc(N3CCC(C(=O)Nc4ccc(C)c(Cl)c4)CC3)sc2n1	x	n	x	x
O=C(Nc1ccc(CN2CCOCC2)cc1)c1ccc(Cl)cc1Cl	10µM	n	n	n
NC(N)=NC(N)=Nc1cccc(Cl)c1	n	n	10µM	u
CCCCC[C@]12Cc3cc(OC)c(OC)cc3[C@H](O1)c1c(cc(C)oc1=O)O2	x	x	u	n[5.75 µM]
COc1ccc(OCC(=O)Nc2cccc(-c3nc4ccccc4o3)c2)cc1	10µM	n	u	n
Cc1ccc(C(=O)NC2CCCc3c2cnn3-c2ccc(F)cc2F)cn1 (stereo unspecified)	x	-86	u	n
CN1/C(=C\C(=O)C[n+]2cccc(Br)c2)C(C)(C)c2ccccc21	n	-83.3	14.7µM	2.33µM
O=C(Nc1ccc(C(F)(F)F)cc1)c1cc(S(=O)(=O)NC2CCCCCC2)ccc1F	x	-78	x	x
CCOC(=O)[C@@H]1[C@H]2COc3ccc(Br)cc3[C@H]2N2C(=O)N(c3ccc(F)cc3)C(=O)[C@@]12C	n	x	u	5.9µM
O=C(NCc1ccco1)C1=COC2=NC(=O)N(Cc3ccccc3)CCN12	x	n	x	x
COc1ccc(S(=O)(=O)N(C)c2ccc(C(=O)NCc3ccncc3)cc2)cc1	n	n	n	n
C[C@H]1[C@@H](NS(=O)(=O)c2ccc(Br)cc2)CC[C@@]23CCCN2C(=O)CCC[C@@H]13	x	n	x	x
O=C(Nc1cc(C(F)(F)F)ccc1Cl)C1CCN(c2nnc(-n3cccc3)s2)CC1	n	n	n	8.3µM
O=[N+]([O-])c1cc(-c2nnc(Nc3ccc(O)cc3)c3ccccc23)ccc1N1CCOCC1	u	-69	u	u
O=C(CCn1nc(-c2ccccc2)ccc1=O)N1CCOCC1	n	n	1.3µM	n
Cc1c(CCC(=O)O)c(=O)oc2cc3occ(-c4ccc(Br)cc4)c3cc12	n	-62.1	u	u
CN1CCc2nc3sc(C(=O)Nc4ccccc4C(F)(F)F)c(N)c3cc2C1	x	n	x	x
Cc1cccc[n+]1CC(=O)/C=C1\N(C)c2ccccc2C1(C)C	n	-94.5	2.94µM	2.94µM
Cc1nn(-c2ccccc2)c(-n2cccc2)c1C(=O)NCCCN1CCN(c2ccccc2F)CC1	x	n	x	x
CC(=O)Nc1ccc(C(=O)N/N=C/c2cc(Br)cc(Br)c2O)cc1	n	n	2.9µM	n[5.75 µM]
CCOc1cc2c(c3c1C(c1ccccc1)N(S(=O)(=O)c1ccc(C)cc1)C3)C(=O)C=CC2=O (stereo unspecified)	x	n	x	x
CC1(C)CC(NC(=S)NC2CC2)CC(C)(C)N1	n	n	u	n
CC(C)C(NS(=O)(=O)c1ccc2c(c1)oc(=O)n2C)C(=O)NCCc1ccccc1 (stereo unspecified)	x	n	x	x
O=C(NC1=NCCS1)c1ccccc1OCc1ccccc1Cl	13µM	n	u	n
